# HT1080 IDH1KD tx = HT-1080 IDH1 knockdown cell toxicity (counter line); Potency, µM (doses to about 46.1 µM), without a hit: top-dose activity, negative = toxicity, usual class: cytotoxic; 360,000 compounds, 2% hits; HT-1080 IDH1 knockdown viability, ATP luminescence, 48 h;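 further: potency means the concentration at half of the fitted maximal effect; 0% = DMSO wells and -100% = cell-free medium wells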
#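 HT-1080-IDH1KD cells (IDH1 knocked down), 750/well in RPMI with 5% FBS, treated with compound 48 h at 37 degrees C. Viability by CellTiter-Glo luminescence, normalised to DMSO and no-cell wells; concentration-response curves classed.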
# DT40 TDP1 CPT = growth inhibition of DT40 Tdp1-/-;hTDP1 cells with camptothecin (screen for TDP1 inhibitors); chicken DT40 Tdp1-/-;hTDP1 cells + 20 nM CPT, ATP luminescence, 48 h; Potency, µM (top dose mostly 46.2 µM), for the others: at the top dose activity change, negative = growth inhibition, actives largely listed as inhibitors; 420,000 compounds, 12% hits; further: potency means the concentration at half of the fitted maximal effect; nearly all actives have a fitted effect of over 55% in size
#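 Chicken DT40 Tdp1-/- cells complemented with human TDP1, 400 cells/well, exposed to compounds plus 20 nM camptothecin for at least 48 h at 37 C; viability read as ATP content by CellTiter-Glo luminescence.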
# IL1B secr inh = blocks inflammasome-driven IL-1 beta release; THP-1 LPS/ATP IL-1B secretion, AlphaLISA, 16 h; hits give low values; activity change, % at 57.5 µM; 360,000 compounds, 4.7% hits; AID 743279; in the data active means activity change below about -50%; inconclusive means mostly about -30% to -49%
#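 Secreted IL-1B measured by AlphaLISA bead assay after 16 h compound exposure of THP-1 cells; compounds (final up to 57.5 uM) added 1 h before LPS (250 ng/mL) and ATP (1.25 mM) stimulation; lower signal means less secretion.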
# TDP1 cell noCPT = qHTS for Inhibitors of human tyrosyl-DNA phosphodiesterase 1 (TDP1): qHTS in cells in absence of CPT. DT40 Tdp1-/- hTDP1 cells, no CPT, ATP luminescence, 48 h. Potency, µM (highest dose often 46.2 µM), inactives show at the top dose activity change, negative = growth inhibition, most hits filed as inhibitors. 420,000 compounds, 15% hits; further: potency means the concentration at half of the fitted maximal effect; nearly all actives have a fitted effect of over 55% in size
#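 Camptothecin absent (DMSO only). Human TDP1-complemented DT40 knockout cells, 400 cells/well, 37 °C for minimum 48 hr; ATP measured via CellTiter-Glo, 30 min dark incubation, luminescence.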
# HT1080NT lethal = kills 2HG-producing HT-1080-NT fibrosarcoma cells | Potency, µM (titrated, usually from 46.1 µM), for the others: at the top dose activity, negative = less viability, hits mostly cytotoxic | 360,000 compounds, 1.6% hits | HT-1080-NT fibrosarcoma viability, CellTiter-Glo ATP luminescence, 48 h;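 further: NT is the 2HG producing partner of a matched IDH1 knockdown line; potency means the concentration at half of the fitted maximal effect; 0% = DMSO-treated cells and -100% = media-only wells without cells; nearly all actives have a fitted effect of over 55% in size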
#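 Toxicity toward the 2HG-producing NT line was scored as %Activity, normalised to DMSO and no-cell wells, from CellTiter-Glo luminescence after 48 hours' treatment.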
# An asterisk follows results filed as active; ? = inconclusive; · = not tested or not shown; [ ] = remark or other dose. Most compounds without a hit are left out; they make up all but 19% or so of the library. Unless noted, the call rests on the fitted dose curve; in most records, active means well fitted curve in the direction sought with a large enough effect; inconclusive means small, poorly fitted or top-dose-only effect, or another doubt; inactive means no such curve, though single readings can be large; an effect the other way counts as inactive or inconclusive. Unless noted, on the % scale 0 is the no-effect control and ±100 the full control effect.
SMILES,HT1080 IDH1KD tx,DT40 TDP1 CPT,IL1B secr inh,TDP1 cell noCPT,HT1080NT lethal
O=c1c(O)c(-c2ccc(O)c(O)c2)oc2cc(O)ccc12,-2%,23µM*,-83*,6.7µM*,-13%
Cc1cc(Br)ccc1OCC(=O)N(Cc1nc(-c2ccccc2)no1)C(C)C,-22%,-9%,6,-20%,-1%[9.24 µM]
CC(=O)N1CCOc2ccc(S(=O)(=O)N(C)c3cccc(C)c3)cc21,-3%,-20%,32,?,-6%
COc1ccccc1C(=O)Nc1ccc(-c2nnn(CC(=O)NCc3ccco3)n2)cc1,-2%,-11%,-19,15%,4%
Cc1ccc(C(=O)N/N=C/c2ccc(-c3ccc(Br)cc3[N+](=O)[O-])o2)o1,?,?,-85*,?,-1%
Cc1cc(C)c(NC(=O)C2CCN(C(=O)N3CC(C)Oc4ccc(Cl)cc43)CC2)c(C)c1 (configuration not stated),·,?,·,21µM*,·
O=S(=O)(c1ccccc1)N(CC(O)Cn1c2ccccc2c2ccccc21)c1ccccc1 (configuration not stated),?,?,-53*,?,?
CN1CCN(c2ccccc2NS(=O)(=O)c2ccc3c(c2)CCN3C(=O)C2CCC2)CC1,?,15µM*,-9,?,-27%
CC(=O)Nc1cccc(NC(=O)C(=O)c2cn(CC(=O)N3CCCCC3)c3ccccc23)c1,-19%,23µM*,-3,?,-16%
CCc1ccccc1N(C(C)=O)c1nc(CN=C=S)cs1,-4%,23µM*,2,?,3%
CN(C)c1ccc(CNC(=O)CCCN2C(=O)c3cccnc3Oc3ccc(Cl)cc32)cc1,·,18µM*,·,?,·
Cc1ccccc1C(=O)c1c[nH]c(C(=O)N2CCN(c3ccccc3F)CC2)c1,?,18µM*,-66*,15µM*,-25%
COc1ccc(-c2cc(NC(C)=O)c3ncc(-c4ccc(F)cc4)n3c2)cc1OC,-20%,23µM*,-18,15µM*,-3%
O=C(Nc1ccccn1)c1cccc(S(=O)(=O)N2CCCc3ccccc32)c1,-22%,?,13,?,-7%
CCCCN(CC)C(=O)CCNS(=O)(=O)c1ccc2c(c1)c(=O)n(C)c(=O)n2C,·,-12%,·,-28%,·
COC(=O)c1[nH]c2ccccc2c1NC(=O)CN1CCN(Cc2ccc3c(c2)OCO3)CC1,0%,?,-16,?,-7%
COc1ccc(S(=O)(=O)N(CC(=O)NN=C2CCN(C)CC2)c2cc(Cl)ccc2OC)cc1OC,-18%,14%,8,1%,-2%
COc1ccc(NC(=O)CC2Oc3ccc(C)cc3NC2=O)cc1Cl (configuration not stated),·,-5%,·,-23%,·
CCC(C)(C)C1CCC2(CC1)NC(=O)N(CC(=O)NCCc1c[nH]c3ccccc13)C2=O (configuration not stated),-14%,16µM*,-21,16µM*,-2%
Cc1c(C(=O)NCc2cccc([N+](=O)[O-])c2)sc(=O)n1Cc1cccc(F)c1,-17%,?,?,-35%,-5%
COc1ccc(NC(=O)C2CCN(c3nc(C)nc4c3CCC4)CC2)cc1,-16%,12µM*,?,16µM*,?
COc1cc(CC2C(=O)OCC2C(=O)c2ccc3c(c2)OCO3)cc(OC)c1OC (configuration not stated),15%,1%,27,6%,14%
O=c1[nH]c(=O)n(Cc2ccco2)c2c1C(C(F)(F)F)(C(F)(F)F)N=C(C1CCCCC1)N2,-1%,?,6,-18%,-2%
CCOc1ccccc1NC(=O)CN1C(=O)COc2ccc(S(=O)(=O)N3CCCCC3)cc21,·,21µM*,·,23µM*,·
Cc1ccc(S(=O)(=O)N(C)C)cc1NC(=O)CSc1nc2ncc(Cl)cc2[nH]1,-16%,?,29,?,-17%
SMILES,HT1080 IDH1KD tx,DT40 TDP1 CPT,IL1B secr inh,TDP1 cell noCPT,HT1080NT lethal
O=S(=O)(/N=C(/Sc1ccccc1)c1ccccc1)c1ccc(Cl)cc1,·,?,·,16µM*,·
COc1ccc(-c2csc3nc(C)nc(N4CCC(C)CC4)c23)cc1OC,?,21µM*,9,18µM*,18µM*
CCOc1ccc(N/C(=N/c2nc(C)cc(C)n2)NC(=O)CC)cc1,1%,?,0,?,2%
Cc1cc(C)c(C(=O)NC2CC(C)(C)Cc3c2cnn3-c2cccc(F)c2)[nH]1 (configuration not stated),-27%,?,-4,?,-17%
Cc1ccc(C(C)C)c(OCCCN2C(=O)NC(C)(C)C2=O)c1,1%,3%,1,-25%,-1%
COc1cc(OC)cc(-c2c(-c3ccc(F)cc3)c3cc(-c4ccc(SC)cc4)ccc3n2C)c1,-2%,?,0,?,0%
CCN(CC)C(=O)C12CC3CC(CC(Br)(C3)C1)C2,3%,-3%,-7,-4%,15%
CCOC(=O)C1=C(CSc2nc(-c3ccccc3)ccc2C#N)OC(N)=C(C#N)C1c1cccnc1 (configuration not stated),-4%,2.9µM*,36,4.6µM*,-10%
C/C(=N/Nc1nc(C)c(C)s1)c1cccc([N+](=O)[O-])c1,-3%,15µM*,22,23µM*,-2%
CCCCOc1ccc(C2=NC(c3cccs3)=Nc3ccc(CC)cc3N2)cc1,·,21µM*,·,?,·
COc1ccc(-n2c(SCC(=O)C(C)(C)C)nc3ccsc3c2=O)cc1,18%,-6%,15,?,21%
CCCCCCCCN1C(=O)[C@H](CC(=O)N2CCN(C(=O)OCC)CC2)C[C@@]2(C(=O)OCC)CCCC=C12,?,16µM*,-22,?,?
